{
  "source": "PubChem BioAssay (NCATS)",
  "note": "Inconclusive results are not listed. Unmarked numbers belong to inactive results. Calls of active or inactive are those of the source. The call rests on the fitted dose curve; in most records, active means well fitted inhibition curve with a large enough effect; inconclusive means small, poorly fitted or top-dose-only effect; inactive means flat fitted curve, though single readings scatter. Potency means the concentration at half of the fitted maximal effect.",
  "data": [
    {"test_system": "TAB109", "test": "qHTS profiling for inhibitors of Plasmodium falciparum proliferation (AID 504749); further: nearly all actives have a fitted effect of over 60% in size;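 on activity, negative = inhibition: 0% = DMSO vehicle and full inhibition = artemisinin control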", "conditions": "P. falciparum in erythrocytes, SYBR Green DNA, 72 h; series mostly up to 28.7 µM; activity, negative = inhibition: at the top concentration", "how_it_was_run": "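Quantitative HTS: compounds pinned into medium, infected erythrocytes added (0.3% parasitemia, 2.5% hematocrit), 72 h culture at 37 C under 5% CO2. Saponin/Triton lysis with SYBR Green I, overnight RT, then fluorescence read.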", "values": [
      {"smiles": "Cn1nnc2c(C(N)=O)ncn2c1=O", "activity, negative = inhibition": "6.84%"},
      {"smiles": "N[C@@H](C(=O)N[C@@H]1C(=O)N2C(C(=O)O)=C(Cl)CS[C@H]12)c1ccccc1", "activity, negative = inhibition": "3.47%"},
      {"smiles": "O=P(O)(O)C(O)(Cc1cccnc1)P(=O)(O)O", "activity, negative = inhibition": "8.17%"},
      {"smiles": "NCCCC(O)(P(=O)(O)O)P(=O)(O)O", "activity, negative = inhibition": "5.34%"},
      {"smiles": "CC(C)(C#N)c1cc(Cn2cncn2)cc(C(C)(C)C#N)c1", "activity, negative = inhibition": "9.37%"},
      {"smiles": "Cc1ccnc2c1NC(=O)c1cccnc1N2C1CC1", "activity, negative = inhibition": "7.08%"},
      {"smiles": "O=C(O)c1cc(=O)[nH]c(=O)[nH]1", "activity, negative = inhibition": "0.962%"},
      {"smiles": "Cc1ncc([N+](=O)[O-])n1CCO", "activity, negative = inhibition": "3.84%"},
      {"smiles": "CCN(C)C(=O)Oc1cccc([C@H](C)N(C)C)c1", "activity, negative = inhibition": "3.13%"},
      {"smiles": "COc1cc(NCc2ccc3nc(N)nc(N)c3c2C)cc(OC)c1OC", "Potency": "1 µM (active)"},
      {"smiles": "COc1cc([C@@H]2c3cc4c(cc3[C@H](O)[C@H]3COC(=O)[C@H]23)OCO4)cc(OC)c1OC", "Potency": "2.51 µM (active)"},
      {"smiles": "C1CCC(C(CC2CCCCN2)C2CCCCC2)CC1", "note": "(stereo not given)", "Potency": "5.62 µM (active)"},
      {"smiles": "COc1ccc2cc3[n+](cc2c1OC)CCc1cc2c(cc1-3)OCO2", "Potency": "0.631 µM (active)"},
      {"smiles": "CCOCC(O)COc1ccc(NC(=O)CC[S+](C)C)cc1", "note": "(stereo not given)", "activity, negative = inhibition": "4.33%"},
      {"smiles": "COC(=O)Nc1nc2ccc(Sc3ccccc3)cc2[nH]1", "activity, negative = inhibition": "6.13% [at 12.8 µM]"},
      {"smiles": "CC(C)Cn1cnc2c(N)nc3ccccc3c21", "activity, negative = inhibition": "-15.7%"},
      {"smiles": "O=S(=O)(O)CCS", "activity, negative = inhibition": "-0.819%"},
      {"smiles": "CN(C)c1ccc(C(=C2C=CC(=[N+](C)C)C=C2)c2ccc(N(C)C)cc2)cc1", "Potency": "0.224 µM (active)"},
      {"smiles": "CN1CCN(c2c(F)cc3c(=O)c(C(=O)O)cn(CCF)c3c2F)CC1", "activity, negative = inhibition": "-0.366%"},
      {"smiles": "NC(=O)N1c2ccccc2CC(=O)c2ccccc21", "activity, negative = inhibition": "4.36%"}
    ]}
  ]
}
